Experiment [1] can be described thus: Counterscreen qHTS for small molecule stabilizers of the endoplasmic reticulum resident proteome: GLuc-NoTag assay (AID 1508627).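 Further: 0% = thapsigargin alone and -100% = DMSO vehicle control.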 In a few lines: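 Secreted GLuc lacking the SERCaMP modification is measured in SH-SY5Y cells exposed to compound for 19 h and then to thapsigargin (100 nM, 4 h) to deplete ER calcium; hits retested at 11 concentrations, up to 76.6 uM.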
For orientation: Counterscreens check selectivity or assay interference.

A short description of experiment [2]: qHTS profiling for inhibitors of Plasmodium falciparum (3D7) proliferation (AID 743322).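 Further: infected erythrocytes exposed to compound for 72 h before lysis; 100% = DMSO vehicle wells and 0% = 0.29 µM artemisinin.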 The settings on record: P. falciparum 3D7 proliferation; at 28.7 µM (top of the series). In a few lines:
(§1)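 Parasite DNA was quantified by SYBR Green I fluorescence (ex 485, em 535 nm) after overnight lysis in saponin/Triton buffer at room temperature. Cultures at 0.3% parasitemia and 2.5% hematocrit were first exposed to compound for 72 h at 37 C; signals were normalised to artemisinin (0.29 uM) and vehicle wells.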
For orientation: Quantitative high-throughput screening tests each substance at several concentrations.

The nature of experiment [3]: qHTS profiling for inhibitors of Plasmodium falciparum (HB3) proliferation (AID 743324).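 Further: 100% = DMSO vehicle wells and 0% = artemisinin-treated control wells.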 Conditions: Plasmodium falciparum HB3 blood-stage proliferation; at 28.7 µM (top of the series). In a few lines: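 SYBR Green fluorescence (485 ex/535 em) of lysed cultures, incubated overnight at room temperature in the dark, quantifies parasite DNA. Infected erythrocytes at 0.3% parasitemia and 2.5% hematocrit were exposed 72 h; values normalized to DMSO and 0.29 uM artemisinin controls.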

Experiment [4] has as its target Calcium and integrin-binding protein 1 (Homo sapiens) (UniProt Q99828). As to the kind of experiment: Primary qHTS for Identification of Calcium Integrin Binding Protein 1 (CIB1) Competitor (AID 1508620).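 Further: GST tagged CIB1 binding a fluorescein labelled alphaIIb integrin peptide tracer; top concentration of the series differs between compounds; on the % scale 0 is the no-effect control and ±100 the full control effect.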 In a few lines:
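Fluorescence polarization competition: CIB1-GST (1 uM final) preincubated with compound 15 min at room temperature, then FITC-labeled alphaIIb peptide (100 nM final) added for another 15 min. Polarization read at Ex 480/Em 540.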

Experiment [5] has as its target Cytochrome P450 3A4 (Homo sapiens) (UniProt P08684). Kind of experiment: qHTS Assay for Inhibitors and Substrates of Cytochrome P450 3A4 (AID 884). Further: potency means the concentration at half of the fitted maximal effect; nearly all actives have a fitted effect of over 50% in size. In a few lines:
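Luminescent readout of luciferin produced by CYP3A4 (20 nM) dealkylation of Luciferin-PPXE, 25 uM (its KM). NADPH-driven reaction ran 60 min at RT after 10 min compound preincubation; data scaled to 57 uM ketoconazole as 100% inhibition.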

For experiment [6] the target is unchanged. As to the kind of experiment: qHTS Assay for Activators of Cytochrome P450 3A4 (AID 885). Further: nearly all actives have a fitted effect of over 65% in size. In a few lines: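 Activators are scored by enhanced luminescence from CYP3A4 conversion of luciferin-PPXE (25uM, equal to KM) to luciferin, after 60 min at RT with an NADPH-regenerating system.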
Experiment [7] is described as follows: Confirmatory qHTS for small molecule stabilizers of the endoplasmic reticulum resident proteome: Secreted ER Calcium Modulated Protein (SERCaMP) assay (AID 1508628).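 Further: SH-SY5Y cells given compound 16 h then thapsigargin 100 nM for 4 h; on the % scale 0 is the no-effect control and ±100 the full control effect; nearly all actives have a fitted effect of over 40% in size.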 In a few lines: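 GLuc-SERCaMP-expressing SH-SY5Y cells, pretreated 16 h with compound, are challenged with thapsigargin to empty ER calcium stores; after 4 h, coelenterazine is added directly to the medium and luminescence is imaged.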

A short description of experiment [8]: qHTS profiling of the MIPE4 collection as inhibitors of Plasmodium falciparum (3D7) proliferation (AID 743344; call rule not given here;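 further: scaled between DMSO vehicle wells and 0.29 µM artemisinin as full inhibition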). Conditions: P. falciparum 3D7 in erythrocytes, SYBR Green DNA fluorescence, 72 h; at 28.5 µM (top of the series). In a few lines:
as §1

Experiment [9] in a line: qHTS profiling of the MIPE4 collection as inhibitors of Plasmodium falciparum (DD2) proliferation (AID 743345; call rule not given here). The settings on record: P. falciparum Dd2 in erythrocytes, SYBR Green DNA, 72 h; at 28.5 µM (top of the series). In a few lines: as §1
Experiment [10] is described as follows: qHTS profiling of the MIPE4 collection as inhibitors of Plasmodium falciparum (DD2) proliferation (Rep 2) (AID 743346; call rule not given here). Conditions: P. falciparum Dd2 in erythrocytes, SYBR Green DNA, 72 h; at 28.5 µM (top of the series). In a few lines: as §1
Experiment [11] in a line: qHTS profiling of the MIPE4 collection as inhibitors of Plasmodium falciparum (HB3) proliferation (AID 743347; call rule not given here;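 further: plate controls were DMSO vehicle wells for no effect and artemisinin wells for full effect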). Conditions: P. falciparum HB3 in erythrocytes, SYBR Green DNA, 72 h; at 28.5 µM (top of the series). In a few lines: as §1
The target of experiment [12] is Ubiquitin carboxyl-terminal hydrolase 2 (Homo sapiens) (UniProt O75604). As to the kind of experiment: qHTS for Inhibitors of Ubiquitin-specific Protease USP2a Using CHOP2 as the Reporter: K484 Substrate (AID 652173).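 Further: cleavage of internally quenched K48 di-ubiquitin substrate measured as rising fluorescence over time; potency means the concentration at half of the fitted maximal effect; nearly all actives have a fitted effect of over 70% in size.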 In a few lines: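 Kinetic fluorescence (Ex 525/Em 598) tracked cleavage of an internally quenched K48 di-ubiquitin substrate, added as a 100 nM solution. The enzyme was added as a 5 nM USP2 solution before compound pinning, with no-enzyme controls. Buffer: Tris pH 8, beta-mercaptoethanol, CHAPS.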
Chain of Ubiquitin carboxyl-terminal hydrolase 2 (Homo sapiens) (O75604 whole entry, looked up): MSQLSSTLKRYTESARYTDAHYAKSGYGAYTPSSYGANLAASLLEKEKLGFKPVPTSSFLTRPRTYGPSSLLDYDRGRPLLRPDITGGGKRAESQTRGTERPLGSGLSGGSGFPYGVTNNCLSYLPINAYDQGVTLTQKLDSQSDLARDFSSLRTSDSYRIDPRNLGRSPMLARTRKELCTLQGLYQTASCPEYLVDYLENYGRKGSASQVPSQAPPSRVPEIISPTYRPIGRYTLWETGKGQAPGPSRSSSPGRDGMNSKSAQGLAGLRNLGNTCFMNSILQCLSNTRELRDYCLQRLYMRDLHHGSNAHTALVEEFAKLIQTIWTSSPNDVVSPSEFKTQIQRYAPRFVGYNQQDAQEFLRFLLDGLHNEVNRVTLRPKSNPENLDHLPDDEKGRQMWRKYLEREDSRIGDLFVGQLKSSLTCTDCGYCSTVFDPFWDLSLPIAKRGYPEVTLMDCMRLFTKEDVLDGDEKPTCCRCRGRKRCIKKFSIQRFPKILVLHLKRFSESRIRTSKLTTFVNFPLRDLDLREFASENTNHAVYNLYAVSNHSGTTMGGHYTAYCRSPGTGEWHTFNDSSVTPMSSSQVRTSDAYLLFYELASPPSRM

Results filed as inconclusive are left out. The source made the active and inactive calls. Unless noted, the call rests on the fitted dose curve; in most records, active means well fitted curve in the direction sought with a large enough effect; inconclusive means small, poorly fitted or top-dose-only effect, or another doubt; inactive means no such curve, though single readings can be large; an effect the other way counts as inactive or inconclusive.

Chain of Calcium and integrin-binding protein 1 (Homo sapiens) (Q99828 whole entry, looked up): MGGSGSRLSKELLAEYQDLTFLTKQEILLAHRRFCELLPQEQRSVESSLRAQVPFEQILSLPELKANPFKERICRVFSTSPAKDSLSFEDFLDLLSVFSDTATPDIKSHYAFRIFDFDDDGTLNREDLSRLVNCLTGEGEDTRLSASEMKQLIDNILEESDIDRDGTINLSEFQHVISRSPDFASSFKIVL
Chain of Cytochrome P450 3A4 (Homo sapiens) (P08684 whole entry, looked up): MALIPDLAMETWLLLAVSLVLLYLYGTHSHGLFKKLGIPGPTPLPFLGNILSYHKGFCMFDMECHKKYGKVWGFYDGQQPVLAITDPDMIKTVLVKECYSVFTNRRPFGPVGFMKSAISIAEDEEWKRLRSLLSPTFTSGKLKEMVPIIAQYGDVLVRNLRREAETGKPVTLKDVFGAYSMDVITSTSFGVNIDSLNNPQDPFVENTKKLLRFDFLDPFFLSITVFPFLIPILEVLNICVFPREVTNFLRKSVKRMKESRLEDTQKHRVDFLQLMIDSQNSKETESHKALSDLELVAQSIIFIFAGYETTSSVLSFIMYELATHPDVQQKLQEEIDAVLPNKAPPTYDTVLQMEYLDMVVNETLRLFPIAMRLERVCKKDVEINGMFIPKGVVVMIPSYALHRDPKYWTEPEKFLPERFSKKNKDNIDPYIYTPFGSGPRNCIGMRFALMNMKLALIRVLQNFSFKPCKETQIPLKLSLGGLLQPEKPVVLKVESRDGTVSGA

With `C1CCC[C@H]2CCCN3CC[C@H](CCCCCC[C@@H]4CCCN5CC[C@H](CC1)OC45)OC23`, the activity change, negative = inhibition in [1] is 16.2% [at 9.46 µM] (inactive).
`N[C@@H](Cc1ccc(O[S+](=O)([O-])c2cccc3cnccc23)cc1)C(=O)N1CCN(c2ccccc2)CC1`: in experiment [2], the remaining parasite growth % (stronger effect = lower value) is -0.448%. Also, in experiment [3], the remaining proliferation (% of control), lower = more inhibition turned out to be 1.2%. In [4], the Potency entry is “inactive”.
For the compound `O=C(NCCN1CCCC1)[C@H](Cc1ccc(OS(=O)(=O)c2cccc3cnccc23)cc1)NS(=O)(=O)c1cccc2cnccc12`, the remaining parasite growth % (stronger effect = lower value) in experiment [2] was determined as 0.578%. In addition, the remaining proliferation (% of control), lower = more inhibition in experiment [3] was found to be 1.37%. In addition, the Potency entry in [4] was “inactive”.
Turning to `Cc1nc(NCc2ccccc2)c2nc(-c3ccccc3)n(CCN3CCOCC3)c2n1`, the Potency in experiment [5] was 631 nM (active). For the same compound, the Potency entry in experiment [6] and in [4] was “inactive” throughout.
For `COc1ccc(C2Nc3ccccc3C(=O)N2c2ccccc2)cc1COc1ccc(NC(C)=O)cc1` (centres undefined), the Potency result in experiment [1] was “inactive”.
Consider `CC(C)(C)OC(=O)N[C@@H](Cc1ccc(O[S+](=O)([O-])c2cccc3cnccc23)cc1)C(=O)N1CCN(c2ccccc2)CC1`, for which the remaining parasite growth % (stronger effect = lower value) in experiment [2] is -1.52%. In addition, the remaining proliferation (% of control), lower = more inhibition in [3] was -0.489%. In experiment [4], the Potency result is “inactive”.
In the case of `COc1cc(CN2CCN(C(=O)c3ccc(-c4ccccc4)cc3)CC2)cc(OC)c1OC`, the Potency result in [1] and in experiment [7] was “inactive” each time.
Take `CN1CCN(C(=O)[C@H](Cc2ccc(O[S+](=O)([O-])c3cccc4cnccc34)cc2)N[S+](=O)([O-])c2cccc3cnccc23)CC1`: the remaining parasite growth % (stronger effect = lower value) in [2] is 10.3%. The remaining proliferation (% of control), lower = more inhibition in experiment [3] was 5.8%. For the same compound, in experiment [4], the Potency result is “inactive”.
The like results for `COC(=O)[C@H](Cc1ccc(O[S+](=O)([O-])c2cccc3cnccc23)cc1)N(C)[S+](=O)([O-])c1ccc2cnccc2c1` were, in that order, -0.184%, 0.837% and “inactive”.
As for `CC(C)(C)c1cc(O)c(CN)c(C(C)(C)C)c1`, the remaining parasite growth % (stronger effect = lower value) in [2] is -0.824%. Further, in [3], the remaining proliferation (% of control), lower = more inhibition is -0.148%. The compound also had a parasite growth, % of DMSO control in [8] of 6.1%. For the same compound, the parasite growth remaining, % of DMSO control (lower = more inhibition) in experiment [9] was 7.28%. The parasite growth, % of control (lower = inhibition) in [10] came to 19.6%. The same compound came in with a growth, % of control in experiment [11] of 4.33%. Moreover, in [4], the Potency result was “inactive”.
Turning to `O=C(Nc1ncccn1)c1ccc([N+](=O)[O-])o1`, the Potency entry in experiment [1] is “inactive”.
In the case of `Cc1ccc(CNc2ccccc2C(=O)Nc2nc(-c3ccccc3)cs2)cc1`, in experiment [12], the Potency is 21700 nM (active). The Potency entry in experiment [4] was “inactive”.
For `Cc1ccc(S(=O)(=O)Nc2ccc(C(=O)Nc3ncc(-c4ccccc4)s3)cc2)cc1`, the Potency in experiment [12] was 2430 nM (active). In experiment [4], the Potency entry is “inactive”.
With `Cc1ccc(S(=O)(=O)Nc2ccccc2C(=O)Nc2ccc(-c3ccccc3)cn2)cc1`, the Potency in [12] was 2170 nM (active). The Potency entry in experiment [4] is “inactive”.
On to `N[C@@H](Cc1ccc(O[S+](=O)([O-])c2cccc3cccnc23)cc1)C(=O)N1CCN(c2ccccc2)CC1`, for which the remaining parasite growth % (stronger effect = lower value) in experiment [2] came to 0.473%. The remaining proliferation (% of control), lower = more inhibition in [3] turned out to be 0.538%. In addition, the Potency entry in experiment [4] is “inactive”.
Take `Cc1ccc(S(=O)(=O)Nc2ccc(C)cc2C(=O)Nc2nc(-c3ccccc3)cs2)cc1`: in experiment [12], the Potency was 1930 nM (active). The Potency entry in [4] is “inactive”.
The like results for `Cc1ccc(-c2cc(C(=O)NCc3ccc(S(C)(=O)=O)cc3)c3ccccc3n2)cc1C` were, in that order, 10900 nM (active) and “inactive”.
Turning to `O=C([C@H](Cc1ccc(O[S+](=O)([O-])c2cccnc2)cc1)N[S+](=O)([O-])c1cccc2cnccc12)N1CCN(c2ccccc2)CC1`, in [2], the remaining parasite growth % (stronger effect = lower value) is 0.0541%. In addition, the remaining proliferation (% of control), lower = more inhibition in experiment [3] turned out to be 0.563%. Besides, the Potency entry in experiment [4] is “inactive”.
In the case of `CNC1CCC(N(Cc2ccc(OC)c(-c3ccc(C#N)cc3)c2)C(=O)c2sc3ccccc3c2Cl)CC1` (centres undefined), the remaining parasite growth % (stronger effect = lower value) in experiment [2] is -1.61%. Further, the remaining proliferation (% of control), lower = more inhibition in experiment [3] is -1.57%. Also, the Potency result in experiment [4] was “inactive”.

Values taken from PubChem BioAssay (NCATS).
